Reference: ChEMBL document CHEMBL4888484, “Replenishing the malaria drug discovery pipeline: Screening and hit evaluation of the MMV Hit Generation Library 1 (HGL1) against asexual blood stage Plasmodium falciparum ,using a nano luciferase reporter read-out” (2022)
The whole screen tested about 4,800 compounds, of which about 420 (8.8%) showed an effect of 50% or more. This excerpt belongs to a sample that is enriched for strong results.

Each compound was assayed on Plasmodium falciparum (assay: Confirmatory screen in NF54 nanoGlo assay, in single point, at 2uM, 72h). Settings: timepoint 72 hour.
Format: functional, Erythrocyte

Row | SMILES | % Inhibition [%]
1 | CCCC1(c2ccncc2)CC(C)OC1=O (centres undefined) | -1
2 | Cc1ccc(Cn2ccnc2C(=O)Nc2ccccc2)cc1 | -15
3 | COC1(C)CC(NC(=O)C(C(C)C)N2CCCS2(=O)=O)C1(C)C (centres undefined) | -9
4 | Cc1ccc(-c2cn3c4ccccc4nc3n2CCN2CCN(C)CC2)cc1 | 2
5 | Cc1cccc(NC(=O)c2cc(C)nc3c2c(C)nn3-c2ccc(F)cc2)c1 | -2
6 | CC(C)c1ccc(-c2n[nH]nc2C(=O)c2ccccc2N)cc1 | -1
7 | COc1cc(Cl)c(C)cc1NC(=O)c1cc(=O)n(-c2ccc(C)cc2)[nH]1 | -8
8 | CC(=O)c1cc(-c2cc(O)cc(CC[C@H]3CCCCN3)c2)ccc1O | 78
9 | Cc1ccc(N2C[C@@H](c3nnc(NC(=O)Cc4ccc(Cl)cc4)o3)CC2=O)cc1 | -13
10 | CC1=CC(=[N+](CCO)CCO)C=C/C1=C(\c1ccc(N(CCO)CCO)cc1C)c1ccccc1Cl | 91
11 | CC(C)NC(=O)[C@H](C)N(C)Cc1nccn1CC(F)(F)F | -1
12 | COc1ccc(CC(=O)NCc2nnc3n2CCC3)cc1 | 12
13 | O=C(NC(N1CCCC1=O)(C(F)(F)F)C(F)(F)F)c1ccco1 | -1
14 | Cc1nc2cc3c(cc2n1CC(=O)Nc1ccc(Cl)cc1)OCCCO3 | -4
15 | C[C@H]1CC(C)(C)N(C)c2ccc(/C=C/c3c(C(=O)O)cnc4ccnn34)cc21 | 7
16 | CN(C)Cc1cn(C[C@H]2C[C@@H](NC(=O)Nc3ccc4c(c3)OCCO4)[C@H](O)[C@@H]2O)nn1 | 0
17 | COc1ncccc1C(=O)NC[C@H](C)S(N)(=O)=O | 4
18 | CCc1ccc([C@H]2NCCc3[nH]cnc32)nc1 | 29
19 | COc1cc(NC(=O)N2CC(c3noc(-c4ccccc4)n3)C2)cc(OC)c1OC | 2
20 | CC(C(=O)Nc1nccs1)N1CCCC(c2ccn[nH]2)C1 (centres undefined) | 50
21 | COc1cc(CNC2CCCCC2)cc(Br)c1OCc1ccccc1Cl | 5
22 | CC(C)(C(=O)Nc1nccs1)c1cccnc1 | -2
23 | CS(=O)(=O)Nc1nc2c(s1)CN(C(=O)c1ccc3c(c1)CCC=C3)CC2 | 0
24 | O=C(CCc1ccccc1)N[C@@H](c1ccccc1)c1ccc2c3c(cccc13)CC2 | -12
25 | Cn1c(=O)c2c(ncn2CC(=O)N(Cc2ccccc2)C2CC2)n(C)c1=O | -4
26 | COc1ccc(-c2c(-c3cccc(OC)c3)[nH]c3c2c(=O)[nH]c(=O)n3C)cc1 | 74

Row | SMILES | % Inhibition [%]
27 | CS(=O)(=O)Nc1nc2ccc(NC(=O)c3cc(-c4ccccc4)nc4ccccc34)cc2s1 | 0
28 | O=C(N[C@H](c1ccccc1)C1CC1)c1cccnc1O | -9
29 | COc1ccc(-c2[nH]ncc2C(=O)NCC2CCCCC2)cc1OC | 2
30 | Cc1cc(CN(C)c2cc(C3CC3)nc(N(C)Cc3cc(C)on3)n2)no1 | -13
31 | CC(C)n1cc(CN[C@@]2(CO)CCCc3ccccc32)cn1 | -5
32 | Cc1cc(C)cc(Nc2nc(C)cc(=O)n2CC(=O)Nc2ccc(C)cc2Br)c1 | -8
33 | CCOC(=O)C(Nc1cccc(NC(C(=O)OCC)C(=O)OCC)c1)C(=O)OCC | -16
34 | CCNC(=O)C(=O)NCc1ccc(OC)cc1 | -17
35 | O=C(NCc1ccncc1)c1cc(C(=O)C2CCCCC2)c[nH]1 | -7
36 | CCNC(=O)c1csc(COc2ccc3c(c2)[C@H](c2ccc(C)cc2)N(C(=O)CC(C)C)CC3)n1 | 36
37 | COc1ccc(S(=O)(=O)N(CC(=O)N2CCN(Cc3ccc4c(c3)OCO4)CC2)C2CCCCC2)cc1OC | -3
38 | COc1ccnc(CN2CC[C@](C)(O)[C@H](O)C2)c1 | -2
39 | CCN(CC(C)(C)O)C(=O)C1CCCCCC1 | -9
40 | Cc1nccn1-c1ncc(NC(=O)Nc2ccc3c(c2)OCO3)cn1 | 21
41 | c1cc(CN2CCN(C3CCCCCC3)CC2)ccn1 | -18
42 | c1nc2nc[nH]c(NC3CCCCC3)c-2n1 | 10
43 | NC[C@H]1CN(CCc2cccc(Cl)c2)C(=O)O1 | -8
44 | Fc1ccc(C2=C[C@@H](c3ccc(Cl)cc3)N3N=C(c4ccc(Cl)cc4)NC3=N2)cc1 | 99
45 | CC1(C)Oc2ccc(NC(=O)c3ccco3)cc2NC1=O | -2
46 | Cc1cc(C(=O)NCCCn2cccn2)nc(N2CCOCC2)n1 | 0
47 | COc1cccc(NC(=O)Cn2c(=O)n(C)c(=O)c3sc(N4CCCC4)nc32)c1 | 0
48 | COc1ccc([C@H](C(=O)Nc2ccc(N(C)C)cc2)N(Cc2ccccc2)C(=O)Cc2ccccc2)cc1OC | -4
49 | CCN(CCN(C)C)C(=O)c1cccc(-c2ccc3nccc(N)c3c2)c1 | 70
50 | COC(=O)c1c(NC(=O)[C@H]2CCCN(S(=O)(=O)c3cnn(C)c3C)C2)cnn1C | 4
51 | Cc1nn(-c2ccccn2)c(O)c1C(c1ccccc1)c1c(C)nn(-c2ccccn2)c1O | 90
52 | Cc1ccc(C2=C[C@@H](c3ccc(Cl)cc3)n3nc(NC(=O)c4ccccc4)nc3N2)cc1 | 94

Row | SMILES | % Inhibition [%]
53 | CNS(=O)(=O)CC(=O)Nc1cc(Br)c(F)cc1F | -12
54 | Cc1nc(N2CCC(C)CC2)ncc1-c1cc(=O)[nH]c(Nc2ccccc2)n1 | -16
55 | Cn1n[n+](CC(=O)Nc2ccccc2Cl)c2ccccc21 | -5
56 | O=C1c2ccccc2[C@@H](Nc2ccc3c(c2)OCCO3)N1c1ccccn1 | -17
57 | CCCC(=O)Nc1ccc(N2CCN(CC(=O)N(CC)CC)CC2)cc1C(=O)O | -2
58 | Cc1cnc(CNC(=O)Nc2nnc3ccccn23)s1 | -13
59 | Cn1cc(CN2CCC(C(=O)NCCCN3CCCCC3)CC2)c2cc(Cl)ccc21 | -7
60 | COc1ccc(-n2nc(C(=O)N3CCN(c4ccccc4)CC3)c(=O)cc2OC)cc1 | -5
61 | O=c1[nH]c2cc3c(cc2c(=O)n1Cc1nc(-c2ccc(Cl)cc2)no1)OCO3 | -1
62 | CCn1ccnc1C(=O)Nc1ccc(OC)nc1 | -6
63 | CCOc1nc(C)nc2cc(-c3ccccc3)n(Cc3ccccc3)c12 | 0
64 | CCN1CCC(CCNC(=O)c2cc3c(s2)N(CC)CCCC3)CC1 | -7
65 | COc1ccc(CCc2n[nH]c(NC(=O)CCc3c[nH]c4ccccc34)n2)cc1OC | 14
66 | COC(c1ccc(-c2ccc(OC3CC3)cc2)cc1)C(C)N (centres undefined) | -3
67 | O=C(O)C1CC=CCC1C(=O)N1CCCCCC1 (centres undefined) | 2
68 | Cn1n[n+](CCCCC(Cl)(Cl)Cl)c2ccccc21 | 53
69 | Cc1cccc(OC[C@@H](O)Cn2cnc(C)c(C)c2=O)c1 | 5
70 | COC(=O)CN(c1ccccc1)S(=O)(=O)c1ccc2nncn2c1 | -1
71 | N#Cc1cnc(NC2CC3CCC2C3)cn1 (centres undefined) | -8
72 | COc1ccc(CNc2nc(-c3nnc(-c4ccccc4)o3)nc3ccccc23)cc1 | 55
73 | COC(=O)c1ncn(CNC2(c3ccc(Cl)cc3)CCCC2)n1 | 6
74 | CCc1ccc(NC(=O)[C@@H]2CCn3c(C(=O)c4ccccc4)ccc32)cc1 | 1
75 | FCCn1ncnc1CN1CCCCC[C@H]1C1CCCCC1 | 4
76 | COCC[C@](C)(O)CNC(=O)Nc1ccccc1 | 1
77 | O=C(CCc1ccc(Cl)c(C(F)(F)F)c1)N1CC[C@H](N2CCc3ccccc3C2)C1 | 52
78 | N#CC1(C#N)C(c2ccc(Cl)cc2)C1(C#N)C#N | 11

Row | SMILES | % Inhibition [%]
79 | COC(=O)c1ccccc1NC(=O)NCCn1nnc2cc(S(=O)(=O)N(C)C)ccc21 | 55
80 | Cc1ccsc1-c1noc([C@@H]2COCCN2C)n1 | -7
81 | Cc1cccc(CN2C(=O)[C@@H]3CCCN3c3ccc(C#N)cc32)c1 | 0
82 | CC1CC(NS(=O)(=O)CCCC(F)(F)F)CCN1 (centres undefined) | -4
83 | COc1ccc(-c2cc(C(=O)N[C@H]3CCN(c4ccc(=O)n(C)n4)C3)c(C)n2C)cc1 | 62
84 | Cc1cc2nc(C)c(=O)n(Cc3ccc(C(=O)NCCN4CCCC[C@@H]4C)cc3)c2cc1C | 17
85 | CC(C)c1nc(C2CN(C(=O)Nc3ccc(F)c(Cl)c3)C2)n(C)n1 | 4
86 | Cn1ccc(CN2CCN(c3ccccc3)CC2)n1 | 1
87 | Cn1ccc(NC(=O)c2n[nH]c3ccccc23)n1 | -12
88 | CC(C)(C)OC(=O)NCC1CCCCC1C(F)(F)F (centres undefined) | 0
89 | CCOc1ccccc1C(=O)Nc1c(-n2cnnc2)nn(C)c1C | 2
90 | COc1ccc(-c2nc(N)s[n+]2-c2ccccc2)cc1 | -2
91 | c1ccc(-c2c[nH]c([C@H]3CCCN(c4ncnc5[nH]ncc45)C3)n2)cc1 | -4
92 | Cc1ccc(CN2CCN(CC(=O)NC3CCCCC3C)C2=O)cc1 (centres undefined) | -10
93 | O=C(Nc1cc(N2CCCS2(=O)=O)ccc1O)c1cccc(Oc2cccc(C(F)(F)F)c2)c1 | 100
94 | O=C(NC[C@H]1CCS(=O)(=O)C1)c1ccc2[nH]c3c(c2c1)CCCC3 | -6
95 | CC1(C)C(=O)NCCN1C(=O)c1cccc2ccccc12 | 5
96 | CC(=O)Nc1cccc(C#CCN2CCN(c3ccc(F)cc3)CC2)c1 | -5
97 | Cc1nnc2ccc(S(=O)(=O)Nc3cc(F)cc(F)c3)cn12 | -4
98 | Oc1ccccc1CCN[C@H]1CCc2ccc(F)cc21 | 98
99 | Cc1nc(-c2ccc(N3CCC(NCCCn4ccnc4)CC3)cc2)cs1 | 12
100 | Cc1c(C)c2ccc(NC(=O)c3cc4ccccc4o3)cc2[nH]c1=O | 74
101 | CN(Cc1cccnc1)c1ccc(S(=O)(=O)C(F)F)cc1 | -5
102 | CCCC[C@H](Oc1ccc(C(C)(C)CC)cc1C(C)(C)CC)C(=O)Nc1ccc(NC(=O)C(F)(F)C(F)(F)C(F)(F)F)c(O)c1 | 30
103 | CC[C@@]1(C)CCCN(C(=O)Cc2c(C)noc2Cl)C1 | 84
104 | CN1CCC(NCC[C@@H](Cc2ccccc2Cl)c2ccc(Cl)cc2)CC1 | 82
